# Data as given in PubChem BioAssay.
# “And” between values parts separate entries of the source, which are not always exact repeats. Equal values may be shown once. Records with an inconclusive call do not appear. For part of these data: Measured potencies and affinities stand elsewhere. The source made the active and inactive calls. Unless noted, the rule behind the calls is not given here.
# Tests used:
# [1] = antimalarial activity against Dd2 strain (AID 2302;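 active = growth inhibition above 50% at the single 2 µM test dose, taken to imply half-maximal potency below 2 µM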;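 note: 0% = DMSO untreated growth and 100% = chloroquine plus artemisinin killed control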); settings: P. falciparum Dd2 in RBCs, LDH growth readout, 72 h; at 2 µM; stronger effect = higher value
# [2] = HepG2 cytotoxicity, primary screen, cytotoxicity control for P. falciparum antimalarial project, cell-based, ATP luminescence (AID 2303;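 active = inhibition above 50%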;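 note: 0% = DMSO wells and 100% = digitonin-killed cells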); settings: HepG2 viability, 24-48 h, at 10 µM, stronger effect = higher value
# [3] = molecular target: L-lactate dehydrogenase (Plasmodium falciparum (isolate CDC / Honduras)) (UniProt Q27743); assay: PfLDH activity inhibition – cell lysate, 3D7 strain, counter-screen for P. falciparum growth inhibition project (AID 2304);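 note: 0% = vehicle and 100% = reference inhibitor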; settings: P. falciparum 3D7 crude extract, LDH APAD/NBT absorbance; at 2 µM; stronger effect = higher value
# L-lactate dehydrogenase (Plasmodium falciparum (isolate CDC / Honduras)), sequence (Q27743 whole entry, looked up): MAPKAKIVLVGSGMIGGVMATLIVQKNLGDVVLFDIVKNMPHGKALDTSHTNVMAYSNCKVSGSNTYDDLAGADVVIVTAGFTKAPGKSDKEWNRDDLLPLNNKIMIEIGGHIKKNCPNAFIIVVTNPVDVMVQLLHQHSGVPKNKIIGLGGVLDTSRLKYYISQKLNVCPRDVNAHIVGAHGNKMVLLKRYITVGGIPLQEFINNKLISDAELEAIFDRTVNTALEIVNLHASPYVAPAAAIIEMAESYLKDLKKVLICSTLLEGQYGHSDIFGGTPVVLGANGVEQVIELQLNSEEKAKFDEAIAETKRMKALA
# [4] = inhibition of 3D7 malaria parasite growth – strain 3D7 (AID 2306);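 note: 0% = DMSO wells and 100% = chloroquine plus artemisinin control wells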; settings: P. falciparum 3D7 erythrocytic growth, LDH absorbance, 72 h; at 2 µM; stronger effect = higher value
# [5] = molecular target: Plasmodium falciparum protein kinase 6 (PK6, PF3D7_1337100) (UniProt Q8IDW1); assay: PfPK6 kinase inhibitors, biochemical, TCAMS library (AID 1159586); settings: recombinant PfPK6, Kinase-Glo ATP depletion luminescence
# Plasmodium falciparum protein kinase 6 (PK6, PF3D7_1337100), sequence (Q8IDW1 1-305): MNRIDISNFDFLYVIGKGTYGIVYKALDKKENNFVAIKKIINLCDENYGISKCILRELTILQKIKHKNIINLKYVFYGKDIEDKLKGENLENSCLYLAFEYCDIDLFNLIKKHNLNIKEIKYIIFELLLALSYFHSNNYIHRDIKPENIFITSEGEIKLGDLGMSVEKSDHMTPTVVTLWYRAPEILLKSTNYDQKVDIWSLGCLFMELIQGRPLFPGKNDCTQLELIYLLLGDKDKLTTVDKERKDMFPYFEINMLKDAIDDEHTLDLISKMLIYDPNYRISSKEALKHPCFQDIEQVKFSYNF
# [6] = molecular target: Protein kinase 7 (PK7), Plasmodium falciparum 3D7 (PF3D7_0213400) (UniProt Q7YTF7); assay: inhibition of Plasmodium PK7 catalytic activity – biochemical, TCAMS antimalarial set, Kinase-Glo luminescence (AID 1159587); settings: recombinant PfPK7, Kinase-Glo ATP depletion luminescence
# Protein kinase 7 (PK7), Plasmodium falciparum 3D7 (PF3D7_0213400), sequence (Q7YTF7 1-343): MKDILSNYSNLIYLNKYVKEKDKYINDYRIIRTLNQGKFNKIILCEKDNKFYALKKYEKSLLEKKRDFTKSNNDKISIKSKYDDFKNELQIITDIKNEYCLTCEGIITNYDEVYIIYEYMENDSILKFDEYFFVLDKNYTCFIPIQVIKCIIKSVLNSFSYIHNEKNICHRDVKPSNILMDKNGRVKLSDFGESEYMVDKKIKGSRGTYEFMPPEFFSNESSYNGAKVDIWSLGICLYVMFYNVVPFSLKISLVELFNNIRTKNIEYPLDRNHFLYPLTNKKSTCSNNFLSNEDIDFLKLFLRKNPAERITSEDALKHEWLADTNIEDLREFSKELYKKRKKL
# [7] = molecular target: Calcium-dependent protein kinase 4 (Plasmodium falciparum (isolate 3D7)) (UniProt Q8IBS5); assay: PfCDPK4 kinase inhibitors, biochemical, TCAMS library (AID 1159588; cut-off not given, nearly all actives have IC50 up to about 0.91 µM); settings: recombinant PfCDPK4, Kinase-Glo ATP depletion luminescence
# Calcium-dependent protein kinase 4 (Plasmodium falciparum (isolate 3D7)), sequence (Q8IBS5 whole entry, looked up): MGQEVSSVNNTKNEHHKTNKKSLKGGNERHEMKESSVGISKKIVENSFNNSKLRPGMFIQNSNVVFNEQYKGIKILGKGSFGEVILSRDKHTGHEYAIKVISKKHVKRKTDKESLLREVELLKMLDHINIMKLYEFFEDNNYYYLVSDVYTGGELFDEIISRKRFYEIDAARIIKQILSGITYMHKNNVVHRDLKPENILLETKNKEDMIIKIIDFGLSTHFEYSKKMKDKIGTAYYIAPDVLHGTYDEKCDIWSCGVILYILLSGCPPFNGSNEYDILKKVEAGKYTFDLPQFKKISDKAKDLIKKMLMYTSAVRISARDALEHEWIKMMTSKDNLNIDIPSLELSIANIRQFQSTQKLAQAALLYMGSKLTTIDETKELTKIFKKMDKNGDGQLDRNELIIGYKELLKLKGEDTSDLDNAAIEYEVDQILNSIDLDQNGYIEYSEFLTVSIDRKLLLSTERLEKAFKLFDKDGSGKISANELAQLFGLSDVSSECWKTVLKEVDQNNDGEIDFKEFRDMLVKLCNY
# [8] = test system: Hepatitis C virus NS3 helicase; assay: HCV NS3 helicase inhibitors, primary screen, biochemical, fluorescence polarization, LOPAC1280 library (AID 687035; in the data active = inhibition above about 37%); settings: Purified HCV NS3 helicase, Cy5-dT15 ssDNA binding fluorescence polarization; stronger effect = higher value; concentration not given here
# [9] = Cy5 fluorescence quenching or enhancement artefacts, artefact control for HCV NS3 helicase inhibitor project, biochemical, LOPAC1280 (AID 687037); settings: Cy5-DNA-NS3h complex fluorescence interference counterscreen
# [10] = growth inhibition of DIPG glioma cells, dose response, cell-based, JHH-DIPG-1, MIPE4.0, CellTiter-Glo, qHTS (AID 1347062; cut-off not given, nearly all actives have AC50 up to about 27 µM;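 note: cells exposed to compound for two days before readout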); settings: JHH-DIPG-1 viability, CellTiter-Glo ATP luminescence
# [11] = growth inhibition of DIPG glioma cells, dose response, cell-based, SU-DIPG-IV, MIPE4.0, CellTiter-Glo, qHTS (AID 1347063; cut-off not given, nearly all actives have AC50 up to about 30 µM;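 note: compound exposure lasted 48 hours before the viability readout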); settings: SU-DIPG-IV viability, CellTiter-Glo ATP luminescence
# [12] = modifiers of HSF1 nuclear foci, imaging, Selleck Cancer Library (AID 1347162; in the data active = plate-normalised HSF1 focus index below about 0.46); settings: human cells, at 10 µM; SSMD: measured here: HSF1 foci SSMD mean; cell count: measured here: cell number; plate-normalised HSF1 focus index: stronger effect = lower value
# [13] = phospholipid biosynthesis inhibitors in animal cells, primary screen, cell-based, LOPAC library, screen 4 (AID 1347384); settings: phospholipid biosynthesis inhibition screen, at 10 µM
# [14] = survival rescue of mitochondrial mutant cells in low glucose, primary screen, MELAS cybrids, Rieske KO mouse fibroblasts, CellTiter-Glo (AID 1508586;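 active = mean z-score across replicates of 1.96 or higher in either the MELAS or the Rieske mutant cell line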;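 note: z relative to plate mean and SD of compound and empty wells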)
# [15] = molecular target: NAD(+) hydrolase SARM1 (Homo sapiens) (UniProt Q6SZW1); assay: SARM1 TIR NADase inhibitors, cell lysate, NAD-Glo luminescence (AID 1508614;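 active = compound whose remaining NAD level is above about 45 nM, limit read from the data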;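 note: higher remaining NAD means stronger inhibition of SARM1 NADase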); settings: SAM-TIR HEK293T lysate NADase, at 1 µM, stronger effect = higher value
# NAD(+) hydrolase SARM1 (Homo sapiens), sequence (Q6SZW1 whole entry, looked up): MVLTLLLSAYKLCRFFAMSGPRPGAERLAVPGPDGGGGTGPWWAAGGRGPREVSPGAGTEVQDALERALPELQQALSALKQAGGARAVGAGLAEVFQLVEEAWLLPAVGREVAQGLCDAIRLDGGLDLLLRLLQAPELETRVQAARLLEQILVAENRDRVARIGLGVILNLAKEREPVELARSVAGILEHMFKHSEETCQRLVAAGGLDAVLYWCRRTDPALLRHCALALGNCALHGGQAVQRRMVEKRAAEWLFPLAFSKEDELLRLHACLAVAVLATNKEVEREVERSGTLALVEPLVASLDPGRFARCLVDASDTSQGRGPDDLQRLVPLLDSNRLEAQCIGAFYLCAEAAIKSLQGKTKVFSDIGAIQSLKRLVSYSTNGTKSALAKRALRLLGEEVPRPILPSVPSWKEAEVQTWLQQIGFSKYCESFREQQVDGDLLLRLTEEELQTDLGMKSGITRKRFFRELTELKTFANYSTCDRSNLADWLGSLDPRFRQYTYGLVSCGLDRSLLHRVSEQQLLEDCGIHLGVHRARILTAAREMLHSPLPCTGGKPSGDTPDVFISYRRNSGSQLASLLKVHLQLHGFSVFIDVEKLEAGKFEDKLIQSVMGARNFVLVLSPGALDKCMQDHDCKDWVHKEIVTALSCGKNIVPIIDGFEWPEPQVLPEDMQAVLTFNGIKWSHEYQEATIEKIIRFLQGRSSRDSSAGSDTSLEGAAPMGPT
# [16] = viability rescue of complex I mutant cybrids, primary screen, cell-based, galactose medium, ATP luminescence (AID 1645843;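 active = z-score of at least 1.8 in each of two replicates, scored against plate mean and spread of sample wells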;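 note: positive z means more ATP and so rescue of galactose-driven cybrid death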); settings: complex I mutant cybrid cells, 72 h, stronger effect = higher value
smiles,measurement,setting,value
CCCCCCC(CC)c1cc(O)c2c(c1)OC(C)(C)c1ccncc1-2 (stereo unspecified),growth inhibition,[1],52% (active)
same,inhibition,[2],-1% (inactive)
same,inhibition,[3],-6% (inactive)
same,growth inhibition,[4],94% (active)
same,outcome,[5],inactive
same,outcome,[6],inactive
same,outcome,[7],inactive
CC(O)(CS(=O)(=O)c1ccc(F)cc1)C(=O)Nc1ccc(C#N)c(C(F)(F)F)c1 (stereo unspecified),inhibition,[8],0% (inactive)
same,fluorescence ratio (interference),[9],1 (inactive)
same,AC50,[10],9.35 µM (active)
same,AC50,[11],13.2 µM (active)
same,SSMD,[12],2.85
same,cell count,[12],7580
same,plate-normalised HSF1 focus index,[12],1.1 (inactive)
same,outcome,[13],inactive
same,z-score,"[14]; MELAS cybrid survival, CellTiter-Glo 48 h, stronger effect = higher value",-0.358 (inactive) and -0.11 (inactive) and 0.746 (inactive)
same,z-score,"[14]; Rieske KO mouse fibroblast survival, CellTiter-Glo 72 h",0.621 and -0.29 and 0.356
same,remaining NAD,[15],10 nM (inactive)
same,z-score,[16],-0.24 (inactive) and -0.44 (inactive) and 0.235 (inactive)
COc1cc(C(=O)NC2CCC(CN3CCC(c4c[nH]c5ccccc45)CC3)CC2)cc(Cl)n1 (stereo unspecified),growth inhibition,[1],45% (inactive)
same,inhibition,[2],33% (inactive)
same,inhibition,[3],-1% (inactive)
same,growth inhibition,[4],99% (active)
same,outcome,[5],inactive
same,outcome,[6],inactive
same,outcome,[7],inactive
O=C(/C=C/c1ccc(Cl)c(Cl)c1)NCC1CCC(CN2CCC(c3c[nH]c4ccccc34)CC2)CC1 (stereo unspecified),growth inhibition,[1],93% (active)
same,inhibition,[2],54% (active)
same,inhibition,[3],4% (inactive)
same,growth inhibition,[4],102% (active)
same,outcome,[5],inactive
same,outcome,[6],inactive
same,outcome,[7],inactive
O=C(NC1CCC(CN2CCC(c3c[nH]c4ccccc34)CC2)CC1)c1cnn(-c2ccccc2)c1-c1ccccc1Cl (stereo unspecified),growth inhibition,[1],11% (inactive)
same,inhibition,[2],66% (active)
same,inhibition,[3],-6% (inactive)
same,growth inhibition,[4],95% (active)
same,outcome,[5],inactive
same,outcome,[6],inactive
same,outcome,[7],inactive
CN1CC(c2ccc(Cl)c(Cl)c2)OC1=N (stereo unspecified),growth inhibition,[1],3% (inactive)
same,inhibition,[3],2% (inactive)
same,growth inhibition,[4],99% (active)
same,outcome,[5],inactive
same,outcome,[6],inactive
same,outcome,[7],inactive
O=C(NC1CCC(CN2CCC(c3c[nH]c4ccccc34)CC2)CC1)NC12CC3CC(CC(C3)C1)C2 (stereo unspecified),growth inhibition,[1],46% (inactive)
same,inhibition,[2],37% (inactive)
same,inhibition,[3],7% (inactive)
same,growth inhibition,[4],96% (active)
same,outcome,[5],inactive
same,outcome,[6],inactive
same,outcome,[7],inactive
CC[C@H]1CN2CC[C@@H]1C[C@H]2[C@H](O)c1cc(N2CCC(CO)CC2)nc2ccc(OC)cc12,growth inhibition,[1],99% (active)
same,inhibition,[2],4% (inactive)
same,inhibition,[3],-1% (inactive)
same,growth inhibition,[4],99% (active)
same,outcome,[5],inactive
same,outcome,[6],inactive
same,outcome,[7],inactive
CC[C@H]1CN2CC[C@H]1C[C@H]2[C@H](OC(=O)c1ccccc1)c1cc(C#N)nc2ccc(OC)cc12,growth inhibition,[1],49% (inactive)
same,inhibition,[2],19% (inactive)
same,inhibition,[3],-2% (inactive)
same,growth inhibition,[4],97% (active)
same,outcome,[5],inactive
same,outcome,[6],inactive
same,outcome,[7],inactive
COC(=O)c1ccc(CC(C)NCC(O)c2ccc(F)c(Cl)c2)cc1 (stereo unspecified),growth inhibition,[1],78% (active)
same,inhibition,[2],-4% (inactive)
same,inhibition,[3],-7% (inactive)
same,growth inhibition,[4],98% (active)
same,outcome,[5],inactive
same,outcome,[6],inactive
same,outcome,[7],inactive
Cc1cc(C2CCCCN2C)ccc1-c1ccc(C(=O)N2CCc3cc4c(cc32)C2(CCN(C)CC2)CO4)cc1 (stereo unspecified),growth inhibition,[1],94% (active)
same,inhibition,[2],37% (inactive)
same,inhibition,[3],1% (inactive)
same,growth inhibition,[4],95% (active)
same,outcome,[5],inactive
same,outcome,[6],inactive
same,outcome,[7],inactive
